Bioassay records (PubChem BioAssay)
KB-V1 cytotox: qHTS assay for MDR1-selective chemotherapeutics: Primary screen using the drug-selected MDR subline cells KB-V1. KB-V1 MDR cells viability, CellTiter-Glo, 72 h. Potency, µM (series often up to 46.1 µM), most hits filed as cytotoxic. hit rate 3.4% among 400,000. AID 1347076, 2019; further: on the % scale 0 is the no-effect control and ±100 the full control effect; nearly all actives have a fitted effect of over 60% in size
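Following 72 h at 37 degrees C with compound, KB-V1 cell viability was read by CellTiter-Glo luminescence, medium being phenol-red-free DMEM plus 10% FBS; concentration-response parameters came from normalized, curve-fitted qHTS data.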
HT1080 IDH1KD tx: qHTS for induction of synthetic lethality in tumor cells producing 2HG: qHTS for the HT-1080-IDH1KD cell line; HT-1080 IDH1 knockdown viability, ATP luminescence, 48 h; Potency, µM (highest dose often 46.1 µM), for the others: top-dose activity, negative = toxicity, actives largely listed as cytotoxic; hit rate 2% among 360,000;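 further: 0% = DMSO wells and -100% = cell-free medium wells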
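Using the IDH1-knockdown HT-1080 line run in the same batch and compound series as the NT line, viability after 48 h at 37 °C was determined by CellTiter-Glo luminescence and expressed as % activity.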
KB-3-1 cytotox: qHTS assay for MDR1-selective chemotherapeutics: Primary screen using the parental adenocarcinoma cell KB-3-1. KB-3-1 viability, CellTiter-Glo ATP luminescence, 72 h. Potency, µM (titrated, usually from 46.1 µM), usual class: cytotoxic. hit rate 1.4% among 400,000. AID 1347075, 2019; further: on the % scale 0 is the no-effect control and ±100 the full control effect; nearly all actives have a fitted effect of over 60% in size
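72 h, 37 °C compound treatment of KB-3-1 parental cells; CellTiter-Glo added, 10 min, luminescence read. Data corrected against DMSO-only plates and normalized before curve fitting.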
S2 tox: Viability Counterscreen for Primary qHTS for Inhibitors of ATXN expression | S2 cells (HEK-293 line with an ATXN2-luciferase reporter) viability, CellTiter-Fluor protease fluorescence, 24 h | Potency, µM (highest dose often 56.7 µM), usual class: cytotoxic | hit rate 0.49% among 400,000 | AID 651635, 2014; further: nearly all actives have a fitted effect of over 40% in size
ATXN2 expr inh: Primary qHTS for Inhibitors of ATXN expression; Potency, µM (doses to about 57 µM), without a hit: at the highest dose activity change, negative = inhibition, actives largely listed as inhibitors; HEK-293 ATXN2-luciferase reporter, luminescence, 24 h; hit rate 0.72% among 360,000; further: on the % scale 0 is the no-effect control and ±100 the full control effect; nearly all actives have a fitted effect of over 55% in size
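ATXN2-luciferase reporter cells (luciferase flanked by upstream and downstream ATXN2 gene portions) were treated 24 h at 37 °C with compounds at up to 57 uM. SteadyGlo luminescence gave expression; GF-AFC fluorescence gave viability.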
HT1080NT lethal: qHTS for induction of synthetic lethality in tumor cells producing 2HG: qHTS for the HT-1080-NT fibrosarcoma cell line; HT-1080-NT fibrosarcoma viability, CellTiter-Glo ATP luminescence, 48 h; hit rate 1.6% among 360,000; Potency, µM (doses to about 46.1 µM), without a hit: at the top dose activity, negative = less viability, hits mostly cytotoxic;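 further: NT is the 2HG producing partner of a matched IDH1 knockdown line; 0% = DMSO-treated cells and -100% = media-only wells without cells; nearly all actives have a fitted effect of over 55% in size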
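Compounds were tested in concentration-response format on HT-1080-NT cells for 48 hours at 37 degrees C. Cell viability came from CellTiter-Glo luminescence; curves were classified by r2, response magnitude and activity.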
Starred values were filed as active, the others as inactive; i = inactive; ? = inconclusive; . = no result shown; ! = not active in a repeat; [ ] = another dose, or the depositor's remark. Only some compounds are listed: those with a hit (about 6.2% of all), similar ones and a draw of the others. The call rests on the fitted dose curve; in most records, active means well fitted curve in the direction sought with a large enough effect; inconclusive means small, poorly fitted or top-dose-only effect, or another doubt; inactive means no such curve, though single readings can be large; an effect the other way counts as inactive or inconclusive. Potency means the concentration at half of the fitted maximal effect.

SMILES | KB-V1 cytotox | HT1080 IDH1KD tx | KB-3-1 cytotox | S2 tox | ATXN2 expr inh | HT1080NT lethal
CC(=O)c1c(C)[nH]c(C(=O)CSc2nnc(-c3ccccc3)n2Cc2ccc3c(c2)OCO3)c1C | ? | 23µM* | i | i | ? | ?
Cc1cc(C)c2ccc(Cl)cc2n1 | i | 11% | i | i | 4% | 5%
COc1ccc(Cl)cc1NC(=O)C1COc2ccccc2O1 (stereo not given) | i | 5% | i | i | 8% | 3%
COc1ccc(OCC(=O)N/N=C/c2ccc(O[C@@H]3O[C@H](CO)[C@@H](O)[C@H](O)[C@H]3O)cc2)cc1 | i | 1.6µM* | 3.7µM* | i | 0% | ?
c1ccc2c(c1)nc(N1CCOCC1)c1c3ccccc3[nH]c21 | 21µM* | -1% | i | i | -14% | 9%
CCN1Cc2cccc(C(=O)Nc3ccc(F)cc3)c2C1=O | i | . | i | i | 1% | .
COC(=O)C(Nc1ccccc1Cl)(c1cc(C)c(O)c(C)c1)C(F)(F)F (stereo not given) | 8.2µM* | ? | ? | i | ? | ?
Cc1cc(=O)oc2cc(OCC(=O)N3CC(C)OC(C)C3)ccc12 (stereo not given) | i | 10% | i | i | -8% | 13%
Cc1ccc(C)c(OC(=O)CSc2nnc(-c3ccc4c(c3)OCO4)o2)c1 | i | . | i | . | . | .
O=C(CSc1ccccc1)N/N=C/c1ccccc1O | i | 8.2µM* | i | ? | ? | ?
COc1ccc(-c2nnc(SCC(=O)Nc3ccccc3OC)o2)cc1 | i | ? | i | i | 35% | ?
Cc1nnc(N/N=C/c2cccc(C(F)(F)F)c2)n1N | i | ? | i | i | 0% | ?
COc1ccc(Nc2ccc3c(c2)=NC2(CCCCC2)[N+]=3[O-])cc1 | ? | ? | 15µM* | . | ? | ?
O=[N+]([O-])c1ccc(NC(=S)NCCc2ccccc2)cc1 | ? | ? | ? | i | 21%[11.3 µM] | ?
CC1CCCN(C(=O)CSc2cnc3ccccc3n2)C1 (stereo not given) | 9.2µM* | -12% | i | i | 27% | 1%
C[C@@H]1CCN(C(=O)[C@H](CCCN=C(N)N)NS(=O)(=O)c2cccc3c2NC[C@H](C)C3)[C@@H](C(=O)O)C1 | . | . | . | i | 8% | .
COc1ccc(N2CCC(CNC(=O)Nc3ccccc3)C2)cc1 (stereo not given) | 16µM* | 8% | i | i | -21% | 1%
CCN(CC)S(=O)(=O)c1cc(NC(=O)C(C)N2CCN(Cc3ccc4c(c3)OCO4)CC2)ccc1C (stereo not given) | 2.9µM* | -11% | 13µM* | i | -18% | -4%
O=C(COc1ccccc1CNCc1ccccc1)Nc1ccccc1 | i | 11µM* | i | ? | -17% | ?
CCCNS(=O)(=O)Nc1ncnc(OCCOc2ncc(Br)cn2)c1-c1ccc(Br)cc1 | . | . | . | . | 16% | .
CC1CCC2C(C1)c1sc(=O)[nH]c1SC2(C)C (stereo not given) | 18µM* | ? | i | i | -5% | ?
CCC(C(=O)O)c1ccc(N2Cc3ccccc3C2=O)cc1 (stereo not given) | . | . | . | i | 34% | .
Cc1ccc(Nc2nc(-c3ccc(S(=O)(=O)N4CCCC4)cc3)cs2)cc1C | 2.6µM* | ? | 7.3µM* | i | -14% | ?
Cc1cccc(C(=O)NCC(=O)OCc2cc(=O)n3nc(CC(C)C)sc3n2)c1 | i | . | i | i | -5% | .
COc1ccc(-c2nc3ccccc3o2)cc1NC(=O)COc1ccc(C)cc1 | i | . | i | . | . | .
SMILES | KB-V1 cytotox | HT1080 IDH1KD tx | KB-3-1 cytotox | S2 tox | ATXN2 expr inh | HT1080NT lethal
Fc1ccc(Nc2nc(NCc3ccco3)nc3nccnc23)cc1 | i | . | i | . | . | .
COc1ccc(-n2c(CNC(=O)c3cccc4ccccc34)nnc2SC)cc1 | . | . | . | i | . | .
C=CC[C@@H](CC(=O)N(CCO)Cc1ccccc1)C(=O)N[C@H](COC(=O)[C@@H](CC=C)Cc1ccc(F)cc1)c1ccccc1 | ? | -22% | ? | 22µM* | ? | -26%
Cc1ccc2c(c1)C(c1ccccc1)N(C(=O)c1ccc(OC(C)C)cc1)CC(=O)N2 (stereo not given) | i | . | i | i | 4% | .
O=C(CCCSc1ccccc1)Nc1ccc(Cl)c(S(=O)(=O)N2CCOCC2)c1 | 2.6µM* | -18% | ? | i | -27% | 1%
COc1cccc(NC(=O)c2ccc(CN3CCN(c4ccccc4)CC3)cc2)c1 | ? | ? | 8.9µM* | . | . | -24%
Cc1nn(Cc2ccccc2)c(=O)c2nn(-c3ccc(Cl)cc3)c(C)c12 | 8.2µM* | 1% | i | i | -10% | -1%
CCc1ccc(C(=O)NC(=S)Nc2ccc3c(c2)OCCO3)cc1 | i | -4% | i | i | 105% | -25%
O=c1[nH]c(CN(CCc2ccccc2)S(=O)(=O)c2ccc(Cl)cc2)nc2ccccc12 | 3.3µM* | -18% | i | i | -1% | -6%
CCOC(=O)c1ccc(NC(=O)CS(=O)(=O)Cc2nc(-c3ccc(C)cc3)oc2C)cc1 | i | . | i | . | . | .
CC[C@H]1OC(=O)[C@H](C)[C@@H](O[C@H]2C[C@@](C)(OC)[C@@H](O)[C@H](C)O2)[C@H](C)[C@@H](O[C@@H]2O[C@H](C)C[C@H](N(C)C)[C@H]2O)[C@](C)(O)C[C@@H](C)/C(=N\OCOCCOC)[C@H](C)[C@@H](O)[C@]1(C)O | . | . | . | i | . | .
COc1cc(=O)n2c(c1C(=O)NCc1ccco1)CCN(C(=O)c1cccnc1SC)CC2 | . | . | . | i | . | .
Cc1ccc2cc(C#N)c(SCC(=O)N3CCCc4ccccc43)nc2c1C | 2.6µM* | 3% | i | i | -3% | 1%
